Source: PubChem BioAssay AID431 (Sanford-Burnham Center for Chemical Genomics, 2006)
The campaign covered roughly 63,000 compounds. About 1,100 (1.7%) were called active. Only a selection was taken, and actives are over-represented in it overall. Entries with a potency or affinity are not part of this list. Unmarked numbers belong to inactive results.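 The calls were made as follows: active = compounds whose percent cytotoxicity in the single-dose primary screen, scaled between solvent and toxic-drug controls, exceeds 50; inactive = the rest.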

Experiment: viability loss of HPDE-C7K cells – cell-based, fluorescence, HTS, primary screen (AID 431);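 also: 0% = DMSO solvent wells and 100% = doxorubicin-treated wells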
Conditions: HPDE-C7K KRASV12 cells, Alamar Blue viability, 48 h; at 10 µM; hits give high values

Compound | cytotoxicity
Cn1c(=O)[nH]c(=O)c2c1nc(Sc1ncccn1)n2CCCc1ccccc1 | 3.9%
CCOc1cccc(-c2nc3cc(C)ccc3o2)c1 | -4.3%
CC(=O)c1sc(NC(=O)C2(F)C(F)(F)C(F)(F)C(F)(F)C(F)(F)C2(F)F)nc1C | 51% (active)
CCOC(=O)c1ccc(-n2[nH]c(-c3ccccc3)cc2=O)cc1 | 58.5% (active)
CCN(CCCNC(=O)c1[nH]c(C)c(C(C)=O)c1C)c1ccccc1 | 11.4%
CCOC(=O)CSC(CC)C(=O)Nc1nnc(C(C)C)s1 (centres undefined) | 1.3%
O=C1CCCc2sc3c(c2N1)CCCCC3 | 6.3%
Cc1cc(C)c(S(=O)(=O)Nc2ccc(O)cc2)cc1C | 13%
COc1ccc(OC)c(Nc2cc(-c3ccccc3)nc(N)n2)c1 | 57.6% (active)
CCN(C(C)=O)c1nnc(CSc2nc3ccccc3s2)s1 | 23.5%
CC(C)CC(NC(=O)COc1ccccc1)C(=O)O (centres undefined) | 5.6%
O=C(CCCOc1ccc(Cl)cc1Cl)N1CCN(c2ccccn2)CC1 | 1.2%
Cc1cccc(-n2c(Cc3cc(=O)[nH]c(=O)[nH]3)nnc2SCC(=O)NCc2ccco2)c1 | -4.5%
CCSc1nnc(NC(=O)CSc2nnc(Cc3cccn3C)n2-c2ccc(F)cc2)s1 | 49.5%
COc1ccc(OC)c(NS(=O)(=O)c2ccc(N3CCCC3=O)cc2)c1 | 79.5% (active)
Cc1cccc(-n2c(CCCN3C(=O)c4ccccc4C3=O)nc3ccccc3c2=O)n1 | -9.8%
O=C(Nc1ccc2c(c1)OCO2)Nc1ccc(Br)cn1 | 21.3%
Nc1c(C(=O)NCCN2CCOCC2)c2nc3ccccc3nc2n1CCc1ccccc1F | 7.5%
CN1CCN(C(=O)CSc2nc(-c3cccs3)ccc2C#N)CC1 | 15.2%
CCCOC(=O)Nc1ccc(S(=O)(=O)Nn2cnnc2)cc1 | 5.7%
Cc1ccccc1C(=O)N1CCN(c2ccc(NC(=O)c3ccco3)cc2Cl)CC1 | 14.5%
Cc1cc(=O)c2cc(Cl)ccc2[nH]1 | -4.6%
CCOc1ccccc1C1CC(=O)Nc2cc3c(cc21)OCCO3 (centres undefined) | 48.6%
CCc1c(C)nc2ncnn2c1NCCc1ccc(OC)cc1 | 64.2% (active)
CC1=Nn2c(nnc2-c2ccco2)SC1 | -17.8%

Compound | cytotoxicity
CC(C)N(C(=O)CSc1nnnn1C1CCCC1)C(C)C | -9.6%
CC(C)(C)NC(=O)NC(=O)COC(=O)COc1ccc2c(c1)CCC2 | -4.8%
COc1cc(C2C3C(=O)N(c4ccccc4)C(=O)C3ON2c2ccccc2)ccc1O (centres undefined) | 3.7%
COC(=O)c1c(NC(=O)CSc2nc3c(c(=O)n(C)c(=O)n3C)n2C(C)C)sc(C)c1C | -14%
Cc1ccc(Oc2ccc(NC(=O)c3ccco3)cc2)cc1 | 84.2% (active)
Cc1cc(-c2ccccc2)c(C#N)c(SCC(N)=O)n1 | 0.4%
O=S(=O)(c1ccc2ccccc2c1)N(CC(O)CN1CCOCC1)c1ccccc1 (centres undefined) | -11.1%
COc1cccc(C(=O)Nc2ccc(-c3nc4ccccc4o3)c(O)c2)c1 | 24.7%
CCOc1ccc2nc(NC(=O)CN3CCC(n4nnc5cc(F)ccc54)CC3)sc2c1 | 66.6% (active)
O=C(O)CCS(=O)(=O)Cc1ccccc1F | 1.1%
O=C(CN(C(=O)Cn1nnc(-c2cccs2)n1)c1cnc2ccccc2c1)NCC1CCCO1 (centres undefined) | -3.6%
COc1ccc(-n2c(Cc3cccn3C)nnc2SCC(=O)Nc2ccc(Cl)cc2)cc1 | 48.9%
CCCC(=O)Nc1ccccc1NC(=O)CN(C)S(=O)(=O)c1ccccc1 | -1.8%
Cc1ccc(NCc2nnc3n2CCCCC3)cc1 | -2.7%
COc1ccc(C)cc1N(CC(=O)NC1CCCC1)C(=O)CCC(=O)Nc1cc(C)on1 | -5.7%
CCSC1=N/C(=C\c2ccc3c(c2)OCO3)C(=O)S1 | 40.9%
c1ccc2c3c([nH]c2c1)-c1[nH]ncc1CC3 | 50.2% (active)
CC(=O)Oc1c(S(=O)(=O)c2ccc(C)cc2)c(C)nn1C(C)(C)C | 3.3%
O/N=C(/Cc1ccccn1)c1ccccc1 | -1.3%
O=C(Cn1c(CO)nc2ccccc21)Nc1cc(C(F)(F)F)ccc1N1CCOCC1 | -13.4%
CCOc1ccc(C(=O)Nc2ccc3c(c2)OCO3)cc1OCC | -16.6%
CC(=O)Nc1ccc(S(=O)(=O)N2CCN(c3cc(C)nc4ccccc34)CC2)cc1 | -3.8%
CC1(C(=O)NC2CCCC2)CCC(=O)N1CCC1=CCCCC1 (centres undefined) | -21.1%
COC(=O)/C=C1\NCCSC1=O | 35.9%
